# Sampled rows, rich in hits. Any-hit rate of the full collection: about 2.1%.
# PfM18AAP inh = PfM18AAP enzyme inhibition | actives 1.2% (n = 290,000) | recombinant PfM18AAP, H-Glu-NHMec fluorogenic cleavage | inhibition, % at 7.35 µM;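 active = inhibition above the campaign mean inhibition over all tested compounds plus 3 SD, cut at about 28% in these data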;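 also: 0% = plate median of test compound wells and 100% = 2 mM ZnCl2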
# Fh CTSL1 inh = counter-screen for PFM18AAP inhibitors: inhibitors of F. hepatica cathepsin L1. recombinant F. hepatica cathepsin L1, Z-Leu-Arg-MCA fluorescence. inhibition, % at 5.96 µM. actives 0.49% (n = 300,000);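 active = inhibition above the mean of all tested compounds plus 3 SD, set per screening campaign, cut at about 17% in these data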;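 also: 0% = plate median of test compound wells and 100% = 1 µM Z-Phe-Ala-diazomethylketone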
# Calb FLC = affects C. albicans growth with fluconazole; C. albicans CaCi-2 (fluconazole-resistant clinical isolate) + fluconazole, Alamar Blue growth, 48 h; growth inhibition, % (concentration not given with the values); actives 0.57% (n = 300,000);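 active = growth inhibition above about 58% in most replicates, limit read from the data, passing the limit was not always enough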;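 also: all wells also contain fluconazole at 8 µg/ml as a sub-toxic cotreatment; 0% = median of DMSO wells and 100% = median of geldanamycin control wells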
# Rin1-Abl PPI inh = inhibitors of human Rin1-Abl protein interaction; actives 0.4% (n = 360,000); TR-FRET Rin1/Abl binding, biochemical; AID 588664; inhibition, % at 7.35 µM; P00519+Q13671; in the data active = inhibition above about 5%, passing the limit was not always enough
# Rin1 Abl conf = Rin1-Abl interaction inhibition confirmation; inhibition, % at 7.35 µM; AID 602124; actives 49% (n = 1,300); TR-FRET Rin1-Abl binding, purified proteins; shares compounds with Rin1-Abl PPI inh
# GFP quench = counter-screen for Rin1-Abl inhibitors: GFP fluorescence quenchers | AID 602125 | inhibition, % at 6.75 µM | shares compounds with Rin1-Abl PPI inh | actives 8.5% (n = 1,300) | inhibitors/quenchers counterscreen;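 also: ABL1-eGFP fusion protein alone without its partner RIN1-SBP; 0% = protein with vehicle and 100% = wells lacking protein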
# GFP quench dose = GFP fluorescence interference dose response; shares compounds with Rin1-Abl PPI inh; GFP fluorescence interference/quenching counterscreen; IC50, µM; 230 tested, under 10 active; call rule not given here;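 also: ABL1-eGFP fusion protein alone without its RIN1 binding partner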
# * = called active by the depositor; . = no result given. Rule as the data show it, unless noted: active = inhibition above about 6.5%; inactive = the rest.
SMILES,PfM18AAP inh,Fh CTSL1 inh,Calb FLC,Rin1-Abl PPI inh,Rin1 Abl conf,GFP quench,others
CC(=O)NNC(=S)NC(=O)c1ccc(C)cc1,20.7,1.2,-10.8,0.0,.,.,
CCOC(=O)CNc1nc(Cl)nc(Nc2ccc(C)cc2)n1,6.7,-1.4,7.2,-4.9,.,.,
Cc1cc(-c2ccccc2)nc(N/N=C/c2ccc(O)cc2O)n1,20.9,1.9,63.0,11.1*,11.3*,-1.9,
O=c1cc(-c2ccc(O)cc2)oc2c1ccc1ccccc12,.,.,.,1.1,.,.,
CC(Sc1nccn1C)C(=O)Nc1ccc(C(N)=O)cc1 (centres undefined),.,-0.5,2.1,10.1*,-2.1,-0.2,
CC(=O)c1c(C)cc(C)c(CSc2nnc(-c3ccco3)o2)c1C,1.4,3.9,19.0,5.4*,-3.4,-1.6,
CCCCn1c(NC(=O)c2ccccc2)c(C#N)c2nc3ccccc3nc21,18.8,.,.,12.3*,6.0,1.5,
O=C(COc1ccccc1Cl)Nc1ccc(S(=O)(=O)N2CCOCC2)cc1,-5.2,1.3,-0.7,1.4,.,.,
COc1ccc(C2C3=C(CC(C)(C)CC3=O)Oc3ncn(CCCn4ccnc4)c(=N)c32)cc1 (centres undefined),0.7,0.2,-15.9,4.5*,10.3*,0.1,
Nc1cc(S(=O)(=O)N2CCOCC2)ccc1N1CCCCC1,.,.,.,0.9,.,.,
CCOc1ccc(NS(=O)(=O)c2ccc(C(=O)NCC3(N4CCCCC4)CCCCC3)cc2)cc1,10.5,11.5,0.9,-4.2,.,.,
Cc1ccc(-c2nnc(SCc3nc(N)nc(Nc4ccccc4C)n3)n2N)cc1,-5.7,0.1,22.0,18.1*,0.4,-0.8,
Brc1cc2ccccc2[n+](Cc2ccccc2)c1,.,-4.3,-7.6,2.9,.,.,
Cc1c(C(=O)N2CCCCCC2)oc2ccccc12,2.4,-2.1,-2.3,6.6*,0.8,-1.1,
Cc1ccc(CN2CCC(C)(Oc3ccc(Cl)cc3)C2)cc1 (centres undefined),.,.,.,-4.0,.,.,
CC(=O)OC(C(=O)Nc1nccs1)c1ccccc1 (centres undefined),3.5,-31.6,-2.6,-0.5,.,.,
Cc1ncc(CN2CCCC(C(=O)Nc3ccc(-c4ccco4)cc3)C2)cn1 (centres undefined),-4.5,-10.4,10.4,15.5*,10.2*,-2.0,
Cc1nn(-c2ccccc2)c(C)c1C(=O)OCC(=O)N(C)c1ccccc1,.,.,.,9.0*,2.3,-0.5,
CCc1cc(=O)oc2cc3occ(C)c3cc12,-5.3,-6.0,-4.7,10.9*,-1.8,1.6,
Cc1ccccc1OCCSCc1nc2ccccc2[nH]1,5.9,2.9,-0.8,-2.7,.,.,
O=C(Nc1ccc(F)cc1)Nc1cccnc1,6.7,.,-5.1,-0.5,.,.,
Cc1ccc(-n2c(N)c(C(=O)N3CCCCC3)sc2=S)cc1,-25.2,7.9,-16.8,0.3,.,.,
COc1ccc(N2C(=O)c3ccccc3C2O)cc1 (centres undefined),-1.4,1.6,-18.8,2.3,.,.,
Cc1c(F)cccc1NS(=O)(=O)c1ccc2c(c1)c(=O)n(C)c(=O)n2C,-0.4,0.1,-5.8,10.3*,2.2,-0.8,
C=C(C)CN=c1scc(C)n1/N=C/c1ccco1,4.8,5.0,0.5,-1.1,.,.,
SMILES,PfM18AAP inh,Fh CTSL1 inh,Calb FLC,Rin1-Abl PPI inh,Rin1 Abl conf,GFP quench,others
COc1ccc2nc(Nc3nc(C)c(CCC(C)C)c(=O)[nH]3)nc(C)c2c1,0.3,0.7,9.3,8.2*,-4.0,-1.8,
COc1ccc(CN(CCC(c2ccc(F)cc2)C2CCOC(C)(C)C2)C(=O)c2ccco2)cc1 (centres undefined),1.0,3.8,5.9,5.5*,17.7*,0.4,
Cc1cccc(C(=O)NCC(=O)N2CCN(S(=O)(=O)c3cc(C)ccc3C)CC2)c1,.,-2.9,2.1,-1.4,.,.,
CC(Nc1cccc2ccccc12)C(=O)N/N=C/c1ccccn1 (centres undefined),8.2,3.5,33.6,11.2*,-2.1,2.2,
Cc1ccc(C(=O)Nc2ccc(O)cc2C(=O)O)cc1,-4.9,1.8,32.3,11.1*,12.7*,-0.1,
Cc1ccc(NC(=O)CN(C)C(=O)CSc2nc3ccccc3c(=O)n2CCO)cc1,.,.,.,10.7*,9.0*,-0.1,
CCOc1ncccc1C(=O)OC(C)C(=O)Nc1ccc(Cl)cn1 (centres undefined),.,.,.,8.2*,-1.9,0.6,
CC[C@]12c3[nH]c4ccc(OC)cc4c3CCN1C(=O)C(CC(=O)NCc1cccc(C(F)(F)F)c1)C[C@@H]2C(=O)N1CCN(C(=O)c2ccco2)CC1 (some centres undefined),.,.,.,18.1*,21.2*,-1.9,GFP quench dose=>67.6
Cc1cc(=O)n2nc(N3CCCC(C(=O)N4CCc5ccccc54)C3)sc2n1 (centres undefined),4.0,6.7,-4.2,12.7*,16.6*,0.8,
CN(C(=O)c1ccc(NC(=O)Cc2cccc(NC(=O)C3CCN(C(=O)C4CCCC4)CC3)c2)cc1)C1CC1,.,.,.,20.2*,28.0*,0.1,GFP quench dose=>67.5
O=S(=O)(Nc1ccc(O)c2ncccc12)c1ccccc1F,.,.,.,12.6*,2.5,4.6,
NC(=O)c1ccc(N2CCN(c3ccccc3F)CC2)c([N+](=O)[O-])c1,5.7,2.9,5.7,-1.0,.,.,
O=C(Nc1c(-c2ccc3c(c2)OCO3)[nH][nH]c1=O)c1ccccc1,.,.,.,23.5*,9.0*,0.0,
Cn1nc(C(C)(C)C)c([N+](=O)[O-])c1C(=O)NC1CCCCC1,-2.7,2.1,1.2,2.0,.,.,
CC1(C)CC(NC(=O)C(=O)NCCc2ccccc2)CC(C)(C)N1,-10.1,-3.0,7.2,-1.6,.,.,
CCCCC[n+]1cccc2c3ccccc3ccc21,-14.4,1.5,-15.7,-5.1,.,.,
Cn1ccc2c(-c3cccnc3)cc3c(c21)C1CCC3O1 (centres undefined),.,.,.,-1.8,.,.,
N#Cc1ccc(/C=N/NC(=S)Nc2ccc(S(=O)(=O)N3CCOCC3)cc2)cc1,3.3,8.1,-2.7,-2.0,.,.,
CCOC(=O)Cc1csc(NC(=O)c2cccc(OC)c2)n1,1.8,5.9,-4.3,1.1,.,.,
Cc1ccccc1-c1cc(=O)c2ccccc2o1,.,.,.,2.0,.,.,
Cc1cccc(NC(NC(=O)c2ccccn2)C(Cl)(Cl)Cl)c1 (centres undefined),1.6,0.9,-1.0,1.3,.,.,
CCn1c(CCc2ccccc2)nnc1SCC(N)=O,4.3,4.0,-2.5,6.9*,-1.1,0.9,
CCCCNC(=O)C1(C)CCCCCN1Cc1cccc2c(OC)cc(C(=O)OCC)cc12 (centres undefined),.,.,.,6.9*,-2.2,0.6,
O=C(NNC(=O)C1CC2CCC1C2)c1sc2ccccc2c1Cl (centres undefined),-2.4,3.4,18.2,0.6,.,.,

# Screens from PubChem BioAssay.
